Sequences and labels used below:
T1: UNK ZnF1-3 (human, UniProt Q9C0B0 31-174)
T1 sequence: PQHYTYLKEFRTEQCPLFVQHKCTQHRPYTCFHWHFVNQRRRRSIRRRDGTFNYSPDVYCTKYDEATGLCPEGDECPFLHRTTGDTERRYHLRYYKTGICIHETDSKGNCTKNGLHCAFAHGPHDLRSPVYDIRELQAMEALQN

B1: chr18:47247233:47247234:+_ENSMUSG00000042705_ENSMUST00000049388|mus_hu|motif|central (ssRNA)
RNA: GGGAGUUCUACAGUCCGACGAUCUUGUAUAUGGCUAUUUUCUUAAUUUUAUUCAUGUAAUUACCAAAGCUCUGUAUUCGGCGGAGGUACACAUCUUAUCUUGUAUCCAUGGACGCUCCUUGAUACAUUAUGGUAUCAUCCAGCCAACAGAGGAUUGAGCAUCA
B2: chr1:178670160:178670161:-_ENSMUSG00000057335_ENSMUST00000057037|mus_mus|FALSE|FALSE (ssRNA)
RNA: GGGAGUUCUACAGUCCGACGAUCCUGAGGCCUCGAGUCAACAGACCGACCGUUGUUUCCUUCUGGUGUUUUAGAAUGAACUAAUGGAGGUAUCUUUCGGAAGUUGAGACUUUCAUCAAAAACACGAUCAACCAACUCUUCUCUCAACAGAGGAUUGAGCAUCA
B3: 98562344_98563384_6126_CDS_ENSG00000196367_ENST00000456197|human|control|control (ssRNA)
RNA: GGGAGUUCUACAGUCCGACGAUCCCAUGCUCAUCACUGCCAGGCGCGUCUUCACCAGCUCCAGACUCAGCAUCACCAGCUCGCUUGUACCUGAGGUGGCUUCGGUGCUUCCUGACGCUGCCUGAGGGUUUAAAUGCUCCCGGACAACAGAGGAUUGAGCAUCA
B4: 33247490_33252972_1089_CDS_ENSG00000083642_ENST00000315596|human|control|control (ssRNA)
RNA: GGGAGUUCUACAGUCCGACGAUCCCUGCCCAAGUAGCACUGCCAAAGUGGCUUGUUUUGAGAAGCCAAUUCUGAAUCCUUUGCCCCAAACAUUUUUGCCAGUAGUUUAACAACUUGUAGGCGCUCCUCAUUAUCAUUGCUCUUCAACAGAGGAUUGAGCAUCA
B5: chr12:39756943:39756944:-_ENSG00000139116_ENST00000544797|hu_mus|hu_hu_hu_mus_False|1_18 (ssRNA)
RNA: GGGAGUUCUACAGUCCGACGAUCGGUUUGGCUGUUACCCCCAAGGGAAUCCUGCAAGAGUCUUGUCAGCUUAGAGUCUCUGUAAGGGACAUGGGUGGCUCUCUUGCUCUUGUCCCCCAAGGCACUUAUUACAUUCCCAAGUGCCAACAGAGGAUUGAGCAUCA
B6: chr2:224824363:224824364:+_ENSG00000135900_ENST00000258383|hu_mus|FALSE|FALSE (ssRNA)
RNA: GGGAGUUCUACAGUCCGACGAUCAGCUUCUUUCUCUAUGCCAAGGCUCUGACGUUUCGCCUCUUCGCUUUUGAUGUAGCAGCUAUUGAUAAAUGCAGUUUUGAGAAGGUCCAACGAAAAGGUUUCUUGUAAGCGAGAUCCAAACAACAGAGGAUUGAGCAUCA
B7: 64079182_64079302_4442_3pUTR_ENSMUSG00000025959_ENSMUST00000114086|mouse|control|control (ssRNA)
RNA: GGGAGUUCUACAGUCCGACGAUCCCCACAGCCAACAAAGGACUCUGAAGCAAGCAAGCACCAUCAUGGUAUCUCAGUGCGCCCUGCUCCAAGAGAGAUCAGGAGCAGAUCACAAAGACCUCACUGAUACAAAAGAGAAAUUACCAACAGAGGAUUGAGCAUCA
B8: chr8:104081237:104081238:+_ENSG00000155097_ENST00000518738|hu_mus|motif|central (ssRNA)
RNA: GGGAGUUCUACAGUCCGACGAUCAACACACAGAAUUAUGCAUACCAUGAUAUCAAGGAGGAAAAUACCUCUUUAAAUAAACGGUUCGGUUUAUAAAUAAACUCUGAUUUUUUUCAGUACACAUUUACAGACCUGAUCAAUAAACAACAGAGGAUUGAGCAUCA
B9: chr10:111893599:111893600:+_ENSG00000148700_ENST00000277900|hu_hu|FALSE|FALSE (ssRNA)
RNA: GGGAGUUCUACAGUCCGACGAUCAUUCAGACAGAUAGCUGUUUAUGGUGAAUUAUAAUAAUACUUCAUGAGGGCAGAGCUAAUUAAAACUAGUAAUUGCUUAAAAUUCAAAGCCAUUUCUGGACAUAUAAAAUGAGAGAUGAACAACAGAGGAUUGAGCAUCA
B10: chrX:12193597:12193598:+_ENSMUSG00000031007_ENSMUST00000033313|mus_mus|motif|central (ssRNA)
RNA: GGGAGUUCUACAGUCCGACGAUCACAAAGCUAGUCUCUUCUGAAAUCAACAUAGUAUUUUUAAUAAUUUUAAUAUCUCGGCGGAACCACACGGAUCACCAAACUUGCAGAAGAGAUUAAAAACAGCUAGCUUGCUAGUCAUAUCAACAGAGGAUUGAGCAUCA
B11: 94906243_94906363_1931_3pUTR_ENSG00000149212_ENST00000536441|human|control|control (ssRNA)
RNA: GGGAGUUCUACAGUCCGACGAUCAAAUAAAACACAUCAUUGCACAUUACAGCCGCAAAAAACAAAAAAAAAAAAACAAACGGCUAAACUUUGACACUAGAGAACUGAAUAAUUUUUGAUGCUAUAUCACAAAUAGCUUCAAUGCAACAGAGGAUUGAGCAUCA
B12: chr4:136876768:136876769:-_ENSMUSG00000006699_ENSMUST00000051477|mus_hu|FALSE|FALSE (ssRNA)
RNA: GGGAGUUCUACAGUCCGACGAUCAAAAAAAAAAAAAAACACACACACACAAAAAUUUUUUUUUUGAAACAACAAAAAAAAAUAGUACUAAUCACUUUUCUGACAAUACAAUUACUCAAAAUUAACUAGUACUGGGAGGGGGAACAACAGAGGAUUGAGCAUCA
B13: chr10:111893621:111893622:+_ENSG00000148700_ENST00000277900|hu_hu|motif|central (ssRNA)
RNA: GGGAGUUCUACAGUCCGACGAUCUAAUUCAGACAGAUAGCUGUUUAUGGUGAAUUAUAAUAAUACUUCAUGAGGGCAGAGCGGAUUAAAACUAGUAAUUGCUUAAAAUUCAAAGCCAUUUCUGGACAUAUAAAAUGAGAGAUGCAACAGAGGAUUGAGCAUCA
B14: chr1:82457952:82457953:+_ENSG00000117114_ENST00000335786|hu_mus|motif|central (ssRNA)
RNA: GGGAGUUCUACAGUCCGACGAUCAGCUUUGCUGAAACAAUUUACAUGUCAUUAGAACUUUACCAUAAAAUAAAUUAAUUACGGAAUAUAGCCAGAAGGAAUAUGGAAGAGUAAUAUUUCUGUUUUAUUUUAUUUUUAUUUUAUCAACAGAGGAUUGAGCAUCA
B15: 23644147_23644267_867_3pUTR_ENSMUSG00000028986_ENSMUST00000030841|mouse|control|control (ssRNA)
RNA: GGGAGUUCUACAGUCCGACGAUCUUGAAUAAGUGGUUCAGCUUGUACUGUUUUACUUAGGAAAUUCUUCGAUAUAAGAGGAAACCUGACUUUAGCAAGGAUAUCAACCAUGAAUGGCUGGCGGUUAGGCUCAUCAUAUUUCAACAACAGAGGAUUGAGCAUCA
B16: chr2:25965407:25965408:-_ENSG00000143970_ENST00000336112|hu_mus|motif|central (ssRNA)
RNA: GGGAGUUCUACAGUCCGACGAUCAUGUGCUGCCGGAAUAAAAUCUCUAGGCAGGCUCUUUUCAUCAGAUGCUUGGCCUCGGGAGAAUAUGUAAUUCUCCUGGCCUAAAGUGGUUUGCUCACUCACUGGUGCCUCAGUCUUACCCAACAGAGGAUUGAGCAUCA
B17: 82834861_82834981_3494_CDS_ENSG00000038427_ENST00000343200|human|control|control (ssRNA)
RNA: GGGAGUUCUACAGUCCGACGAUCUUCAUUGACAGUACCCACUUCUCCCAAUCCUUCGUCGAUAAUGGAGGAAGCUGUACCAGAAAACUUUUGCACAGCACUGGGAAGCACUGGAACAACAGAGCUGCUGACUGUGACCAGUUGCAACAGAGGAUUGAGCAUCA
B18: chr14:70842435:70842436:-_ENSG00000213463_ENST00000256366|hu_hu|motif|central (ssRNA)
RNA: GGGAGUUCUACAGUCCGACGAUCCUGCACCUGUAACCUGUGCUGCACUCUCAGAGACACAGCAUAGCCUGCAUUACGAAAGAGGUCGGCAGCAUCCUGGUGCAGCAGGUUCUUUAGGUCUUGGCCAUUUACCGAAAGGAUCUUCAACAGAGGAUUGAGCAUCA
B19: chr6:13622506:13622507:-_ENSG00000010017_ENST00000011619|hu_mus|FALSE|FALSE (ssRNA)
RNA: GGGAGUUCUACAGUCCGACGAUCAGGAAGCAAUGUAAAGCGACAAAAACCUGUCCCCAGUACAUAAUUAAAAAAAAAUCUAAAUUUCAAAUCAGCAGAGCCGGUCUACUUCCAUGUUGACUGUUUGCCACAAUGUGAGUGUGACAACAGAGGAUUGAGCAUCA
B20: chr1:109605286:109605287:-_ENSG00000197780_ENST00000461096|hu_mus|hu_hu_hu_mus_True|8_88 (ssRNA)
RNA: GGGAGUUCUACAGUCCGACGAUCAAGUUUCAGAGUAACAUUCAGUAUACUUAAAUCAUGCAAUUAUCCUUAUUAUAAGCUAAGCAGAAUAAUAAUUUAAUACCGUAAGUGAACUACACACAAAGCCGUGUAUUCAGAAAUGGUCAACAGAGGAUUGAGCAUCA
B21: chr10:111893621:111893622:+_ENSG00000148700_ENST00000277900|hu_hu|FALSE|FALSE (ssRNA)
RNA: B13 RNA with G82U, G83A
B22: chr18:56900473:56900474:+_ENSMUSG00000024590_ENSMUST00000025486|mus_mus|FALSE|FALSE (ssRNA)
RNA: GGGAGUUCUACAGUCCGACGAUCAACAUCUAUCUCUUCAAUGCACACGUUCCCCGUGGCUGAGGCAGAGUGGGAAAUGCUAACACUGCUGCUCGCCUCCGACUCCUCCACAUCAACUCUCUUCCGCUUUCCUCUGGUGGUGCGCAACAGAGGAUUGAGCAUCA

Numbering of substitutions follows the chain as printed. In all, about 24,000 sequences were measured (“enrichment r”: median about 0.99, highest 2% from about 3.7 on). For the sample, the highest values were picked, then their nearest neighbours and some sequences at random.

In the assay the target is T1, UNK ZnF1-3. Nature of the assay: nsRBNS (natural sequence RNA bind-n-seq); RBNS binding buffer (assumed for nsRBNS): 25 mM Tris pH 7.5, 150 mM KCl, 3 mM MgCl2, 0.01% Triton X-100, 500 ug/ml BSA, 20 U/ml SUPERase-In, 4 C; UNK is unkempt and MSI1 is Musashi-1; names of the RNAs are library labels; protein concentration not given here; high values mean tight binding.
For the molecule B1, the binding signal turned out to be 1.03 enrichment R. As for B2, the figure is 1 enrichment R; as for B3, 0.681 enrichment R. The result for B4 reads 0.879 enrichment R. B5 displayed a binding signal of 0.497 enrichment R.

Molecule B6 returned a binding signal of 1 enrichment R. B7 yielded a binding signal of 1.03 enrichment R.

On to B8, for which the binding signal is 0.25 enrichment R. The result for B9 reads 4.42 enrichment R; that for B10, 1.81 enrichment R; that for B11, 6.07 enrichment R. The result for B12 reads 3.42 enrichment R; that for B13, 4.04 enrichment R. The result for B14 reads 3.79 enrichment R; that for B15, 0.91 enrichment R; that for B16, 0.714 enrichment R.

The molecule B17 had a binding signal of 0.912 enrichment R. The result for B18 reads 0.468 enrichment R; that for B19, 2.67 enrichment R. The molecule B20 showed a binding signal of 0.504 enrichment R. As for B21, the figure is 5.27 enrichment R.

In turn, B22 registered a binding signal of 1.08 enrichment R.

The values above are taken from PMC12136788.
